Test [1] in a line: qHTS assay for small molecule agonists of the p53 signaling pathway (AID 651631; calls by dose curve; note: nearly all actives have a fitted effect of over 15% in size; note: potency is the fitted concentration of half-maximal effect). The method in brief: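 We treat p53RE-bla HCT-116 cells with compounds for 16 h at 37 °C, add LiveBLAzer B/G FRET substrate for 2 h at room temperature, and measure fluorescence intensity.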
For orientation: qHTS replaces the single test concentration by a dilution series.

The nature of test [2]: qHTS assay for small molecule agonists of the p53 signaling pathway - cell viability (AID 651633; calls by dose curve;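 note: p53RE-bla HCT reporter cells with a stable beta-lactamase p53 reporter; series mostly up to about 83 µM; nearly all actives have a fitted effect of over 30% in size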). In a few lines:
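p53RE-bla cells were treated with compound for 16 hours at 37 C. Cytotoxicity was then measured as CellTiter-Glo luminescence after 30 min at room temperature.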

Test [3] is described as follows: qHTS assay for small molecule disruptors of the mitochondrial membrane potential (AID 720635). Note: potency is the fitted concentration of half-maximal effect. The method in brief:
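HepG2 cells exposed to compound 1 hr at 37C, then Mito-MPS dye 30 min. Ratio read of aggregate (540/590 nm) versus monomer (490/535 nm) fluorescence.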

Test [4] is described as follows: qHTS assay to test for compound auto fluorescence at 590 nm (red) in HepG2 cells (AID 720674). The method in brief: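 Seeding: 2,000 HepG2 cells/well, MEM/10% FBS, overnight 37 C. Dosing: compound vs DMSO. Incubation: 1 hr, 37 C, 5% CO2. Read: fluorescence 540 ex/590 em, Rose Bengal sodium as red reference.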
A short description of test [5]: qHTS assay to test for compound auto fluorescence at 535 nm (green) in HepG2 cells (AID 720675).
Test [6] is described as follows: qHTS assay to test for compound auto fluorescence at 460 nm (blue) in HEK293 cells (AID 720678). In a few lines:
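Auto fluorescence in the blue band was quantified as triamterene equivalency. HEK293 cells were seeded at 2,000/well, dosed after a 4-5 hr attachment, and kept overnight at 37C before the 405/460 nm reading.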

Test [7] in a line: qHTS assay to test for compound auto fluorescence at 590 nm (red) in HEK293 cells (AID 720679). The method in brief:
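Autofluorescence equivalency to Rose Bengal sodium, 540/590nm, in HEK293 cells exposed overnight to 23 nL compound per well.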

Test [8] in a line: qHTS assay to test for compound auto fluorescence at 535 nm (green) in HEK293 cells (AID 720680).
Test [9] can be described thus: qHTS assay to test for compound auto fluorescence at 460 nm (blue) in HEK293 cell free culture (AID 720681). In a few lines:
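Compounds were added to cell-free DMEM with 10% FBS and fluorescence read directly. The blue channel used 405 nm excitation and 460 nm emission, with triamterene as the reference fluorophore.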

Test [10] in a line: qHTS assay to test for compound auto fluorescence at 535 nm (green) in HEK293 cell free culture (AID 720682). In a few lines:
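Green-channel intensity (Ex/Em 485/535 nm) was recorded from compound-treated wells containing only DMEM with 10% FBS. Fluorescein provided the equivalency standard.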

A short description of test [11]: qHTS assay to test for compound auto fluorescence at 590 nm (red) in HEK293 cell free culture (AID 720683). The method in brief:
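Cell-free wells of DMEM with 10% FBS received compound, and intrinsic fluorescence was read at excitation/emission 540/590 nm. Values expressed as equivalence to Rose Bengal sodium.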

A short description of test [12]: qHTS assay to test for compound auto fluorescence at 590 nm (red) in HepG2 cell free culture (AID 720684). In a few lines:
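Compound was pinned into wells holding MEM with 10% FBS and no cells, and red fluorescence was read at Ex/Em 540/590 nm. Signal is expressed as auto fluorescence equivalency relative to Rose Bengal sodium.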

The nature of test [13]: qHTS assay to test for compound auto fluorescence at 460 nm (blue) in HepG2 cell free culture (AID 720685). In a few lines:
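Compound (23 nL) or DMSO pinned into cell-free MEM with 10% FBS; blue fluorescence read at 405/460 nm excitation/emission, expressed as auto-fluorescence equivalency to triamterene.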

Test [14] can be described thus: qHTS assay to test for compound auto fluorescence at 535 nm (green) in HepG2 cell free culture (AID 720686).
Test [15] in a line: qHTS assay to test for compound auto fluorescence at 460 nm (blue) in HepG2 cells (AID 720687). The method in brief: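 HepG2 cells in MEM with 10% FBS, attached overnight at 37 C, were exposed to compound or DMSO for 1 hr at 37 C, 5% CO2. Blue fluorescence was read at 405/460 nm, with triamterene as reference fluorophore.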
Test [16] in a line: qHTS assay for small molecules that induce genotoxicity in human embryonic kidney cells expressing luciferase-tagged ATAD5 - cell viability (AID 651634; calls by dose curve; note: nearly all actives have a fitted effect of over 25% in size). In a few lines:
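HEK293T cells expressing luciferase-tagged ATAD5 were exposed to compound or DMSO for 15.5 hr at 37C, 5% CO2. Viability was then read as live-cell protease activity by CellTiter-Fluor fluorescence after 30 min at 37C.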

In test [17] the target is Glucocorticoid receptor (Homo sapiens) (UniProt P04150). Kind of test: qHTS assay to identify small molecule agonists of the glucocorticoid receptor (GR) signaling pathway (AID 720691; active = well fitted activation curve with a large enough effect in the signal ratio in the repeat runs, not every such curve was filed as active; the % refers to the signal ratio). In a few lines:
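GR-bla HeLa cells (beta-lactamase reporter under glucocorticoid response element) were plated 4 h at 37 C/5% CO2, given compounds in DMSO, and incubated 18 h at 37 C. LiveBLAzer B/G FRET substrate was added for 2 h at room temperature, then fluorescence intensity read.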

Test [18] in a line: qHTS assay for small molecules that induce genotoxicity in human embryonic kidney cells expressing luciferase-tagged ATAD5 (AID 651632). Note: nearly all actives have a fitted effect of over 15% in size. The method in brief:
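HEK293T cells carrying a luciferase reporter tagged to ATAD5 were exposed to compound or DMSO vehicle for 16 hr at 37C, 5% CO2. Amplite was added, and after 30 min at room temperature luciferase activity was read as a marker of ATAD5 induction.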

Test [19] in a line: qHTS assay for small molecule disruptors of the mitochondrial membrane potential - cell viability (AID 720634; calls by dose curve;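 note: human HepG2 liver cancer cells; series mostly up to about 83 µM; nearly all actives have a fitted effect of over 20% in size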). In a few lines:
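HepG2 cells seeded overnight at 37 C, then exposed to compound or DMSO for 1 hr at 37 C, 5% CO2. m-MPI dye added, then CellTiter-Glo for 30 min at room temperature; viability read as ATP luminescence.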

Test [20] concerns the target Glucocorticoid receptor (Homo sapiens) (UniProt P04150). Kind of test: qHTS assay to identify small molecule antagonists of the glucocorticoid receptor (GR) signaling pathway (AID 720692; active = well fitted inhibition curve with a large enough effect in the signal ratio in the repeat runs, not every such curve was filed as active; the % refers to the signal ratio). In a few lines: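 GR-bla HeLa cells (beta-lactamase reporter under glucocorticoid response element) were pre-plated 4 h at 37 C, treated with compounds plus 5 nM dexamethasone (final) for 18 h, then read by LiveBLAzer B/G FRET fluorescence after 2 h.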

A number with no mark means an inactive call. Results filed as inconclusive are left out. Calls of active or inactive are those of the source. Unless noted, calls come from the whole dose curve; as a rule, active = well fitted curve in the direction sought with a large enough effect in the repeat runs; inconclusive = weak or mixed curves; inactive = no such curve, though single readings can be large; an effect the other way counts as inactive or inconclusive.
% is set by controls: 0 for no effect and ±100 for the full control effect.

Sequence of Glucocorticoid receptor (Homo sapiens) (P04150 whole entry, looked up): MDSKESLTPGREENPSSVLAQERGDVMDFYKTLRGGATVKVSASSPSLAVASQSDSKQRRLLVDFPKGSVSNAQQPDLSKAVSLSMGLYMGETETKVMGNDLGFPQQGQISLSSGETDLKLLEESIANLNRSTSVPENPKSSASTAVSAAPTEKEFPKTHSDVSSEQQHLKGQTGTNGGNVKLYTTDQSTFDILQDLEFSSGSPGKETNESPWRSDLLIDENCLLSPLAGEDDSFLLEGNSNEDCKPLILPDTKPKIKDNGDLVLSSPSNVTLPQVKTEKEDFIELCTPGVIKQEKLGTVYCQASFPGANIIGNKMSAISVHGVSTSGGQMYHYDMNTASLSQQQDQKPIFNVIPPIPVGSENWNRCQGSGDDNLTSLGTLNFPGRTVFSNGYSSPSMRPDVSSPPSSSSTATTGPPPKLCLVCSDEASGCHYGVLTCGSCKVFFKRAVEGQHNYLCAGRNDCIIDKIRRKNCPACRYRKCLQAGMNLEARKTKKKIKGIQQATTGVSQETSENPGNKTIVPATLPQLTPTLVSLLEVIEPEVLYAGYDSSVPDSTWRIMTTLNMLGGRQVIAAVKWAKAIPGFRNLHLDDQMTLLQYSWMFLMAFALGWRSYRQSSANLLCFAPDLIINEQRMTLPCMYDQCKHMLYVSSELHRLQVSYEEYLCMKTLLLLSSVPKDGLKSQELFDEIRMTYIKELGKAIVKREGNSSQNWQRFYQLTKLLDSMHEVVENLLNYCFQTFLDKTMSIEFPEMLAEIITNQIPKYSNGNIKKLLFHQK

Consider `O=C=Nc1ccc(Cl)c(Cl)c1`, for which the Potency entry in test [1], in test [2], in test [6], in [9], in [13] and in test [15] was “inactive” each time. For the same molecule, the Potency in test [3] is 7.57 µM (active). In addition, the result in [4], in test [5], in test [7], in test [8], in [10] and in test [11] was inactive. For the same molecule, the result in test [12] and in test [14] was inactive.
For the molecule `O=C1c2ccccc2C(=O)C1(O)O`, the Potency in [1] is 27.4 µM (active); in test [3], 24.5 µM (active). In addition, the Potency entry in test [16], in [6], in test [9], in test [15] and in [17] was “inactive” throughout. The molecule was called inactive in [4], in test [5], in test [7], in test [8], in test [10] and in test [11]. In addition, the result in test [12] and in [14] was inactive.
With `COC(=O)CS`, the Potency result in [18], in [2], in test [16], in [19], in test [3] and in test [6] was “inactive” in each case. In addition, the Potency result in test [9], in test [13] and in [15] was “inactive” each time. The molecule was classed as inactive in test [4], in test [5], in test [7], in test [8], in [11] and in [12]. In test [14], the call was inactive.
As to `C[C@H]1c2cccc(O)c2C(O)=C2C(=O)[C@]3(O)C(O)=C(C(N)=O)C(=O)[C@@H](N(C)C)[C@@H]3[C@@H](O)[C@@H]21`, the Potency entry in test [18], in test [2], in test [16], in test [19], in [6] and in test [9] was “inactive” throughout. Moreover, the Potency result in test [13], in test [15] and in [17] was “inactive” each time. Also, the outcome in test [4], in test [5], in test [7], in test [8], in test [10] and in test [11] was inactive. Moreover, the result in [12] and in test [14] was inactive.
In the case of `CN1CCCC(CC2c3ccccc3Sc3ccccc32)C1` (configuration not stated), the Potency entry in test [18], in [2], in test [16], in [19] and in test [17] was “inactive” in each case. The fluorescence, relative to Rose Bengal in test [4] was 0.272% [at 18.6 µM]. Moreover, the fluorescence, % of fluorescein control in [5] is -0.0795% [at 18.6 µM]; in test [14], -0.006% [at 18.6 µM]. Besides, the fluorescence, % of triamterene in [6] is 0.136% [at 18.6 µM]. The fluorescence, % of fluorescent control was -0.0119% [at 18.6 µM] in test [7]; -0.0216% [at 18.6 µM] in test [9]; 0.0507% [at 18.6 µM] in test [11]; 0.14% [at 18.6 µM] in [13]; 0.049% [at 18.6 µM] in [15]. Further, the fluorescence, % of fluorescein in test [8] was 0.0892% [at 18.6 µM]. In test [10], the activity change is 0.123% [at 18.6 µM]. Further, the fluorescence, % of Rose Bengal in test [12] was -0.0495% [at 18.6 µM].
Take `CC(C)c1nc(CN(C)C(=O)N[C@H](C(=O)N[C@@H](Cc2ccccc2)C[C@H](O)[C@H](Cc2ccccc2)NC(=O)OCc2cncs2)C(C)C)cs1`: the Potency entry in [18], in test [2], in test [16], in [19], in test [6] and in test [9] was “inactive” in each case. Also, the Potency entry in [13], in test [15] and in test [17] was “inactive” each time. Besides, the molecule was called inactive in test [4], in test [5], in test [7], in test [8], in test [10] and in [11]. Moreover, the outcome in test [12] and in [14] was inactive.
With `CCN(CC)CCNC(=O)COc1ccc(OC)cc1`, the Potency result in [18], in test [2], in [16], in test [19], in test [3] and in test [6] was “inactive” each time. In addition, the Potency entry in test [9], in test [15], in test [17] and in test [20] was “inactive” each time. Further, the call in [4], in test [5], in test [7], in test [8], in test [10] and in test [11] was inactive. The call in test [12] and in [14] was inactive.
With `OCCN1CCN(CCCN2c3ccccc3Sc3ccc(Cl)cc32)CC1`, the Potency result in test [18], in [2], in test [16], in [19], in test [17] and in test [20] was “inactive” throughout. Besides, the fluorescence, relative to Rose Bengal in [4] was 0.837% [at 18.6 µM]. The fluorescence, % of fluorescein control in test [5] was 0.0508% [at 18.6 µM]; in test [14] it was 0.137% [at 18.6 µM]. For the same molecule, in test [6], the fluorescence, % of triamterene is -0.38% [at 18.6 µM]. The fluorescence, % of fluorescent control in test [7] was -0.0409% [at 18.6 µM]; in test [9], -0.0053% [at 18.6 µM]; in test [11], 0.0511% [at 18.6 µM]; in test [13], 0.0187% [at 18.6 µM]; in test [15], 0.0774% [at 18.6 µM]. Further, in test [8], the fluorescence, % of fluorescein is -0.0167% [at 18.6 µM]. Also, the fluorescence, % of Rose Bengal in [12] is -0.146% [at 18.6 µM].
`Oc1cccc(Nc2ccccc2)c1`: the Potency entry in [18], in test [2], in [16], in test [19], in [6] and in [9] was “inactive” in each case. The Potency entry in [13], in test [15] and in test [17] was “inactive” in each case. Moreover, in test [3], the Potency is 25.4 µM (active). Moreover, the molecule was called inactive in test [4], in test [5], in [7], in test [8], in [10] and in [11]. Besides, the molecule was classed as inactive in [12] and in [14].
In the case of `CCC(C)COC(C)=O` (configuration not stated), the Potency result in test [18], in test [2], in test [16], in test [19], in test [3] and in test [9] was “inactive” in each case. The Potency entry in [15], in test [17] and in test [20] was “inactive” in each case. In addition, the molecule was called inactive in test [4], in [5], in test [7], in test [8], in test [10] and in test [11]. For the same molecule, the molecule was called inactive in test [12] and in test [14].

Source of the values: PubChem BioAssay (Tox21).
